Screening results deposited in PubChem BioAssay by National Center for Advancing Translational Sciences (NCATS).
BAZ2B inh – qHTS Assay for Inhibitors of BAZ2B | Bromodomain adjacent to zinc finger domain protein 2B (Homo sapiens), Q9UIF8 | AlphaScreen BAZ2B-H3K14Ac peptide displacement | Potency, µM (highest dose often 114 µM), hits mostly inhibitors | 360,000 tested, 4.4% active; further: nearly all actives have a fitted effect of over 60% in size
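BAZ2B 50 nM plus b-H3(5-23)K14Ac 50 nM, PBS pH 7.4/0.01% Tween-20, 30 min RT; compound added (max 110 uM), 30 min RT; streptavidin donor/Ni-chelate acceptor beads 10 ug/mL final, 20 min dark; AlphaScreen read.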
Six1-Eya2 inh – qHTS Assay for Inhibitors of the Six1/Eya2 Interaction; AID 651725, 2012; AlphaScreen GST-Six1/His-Eya2 binding, biochemical; active compounds read low; 360,000 tested, 0.56% active; activity change, % (no concentration beside the values); in the data active means activity change below about -65%; inconclusive means mostly about -30% to -63%
Target sequence (O00167 whole entry, looked up): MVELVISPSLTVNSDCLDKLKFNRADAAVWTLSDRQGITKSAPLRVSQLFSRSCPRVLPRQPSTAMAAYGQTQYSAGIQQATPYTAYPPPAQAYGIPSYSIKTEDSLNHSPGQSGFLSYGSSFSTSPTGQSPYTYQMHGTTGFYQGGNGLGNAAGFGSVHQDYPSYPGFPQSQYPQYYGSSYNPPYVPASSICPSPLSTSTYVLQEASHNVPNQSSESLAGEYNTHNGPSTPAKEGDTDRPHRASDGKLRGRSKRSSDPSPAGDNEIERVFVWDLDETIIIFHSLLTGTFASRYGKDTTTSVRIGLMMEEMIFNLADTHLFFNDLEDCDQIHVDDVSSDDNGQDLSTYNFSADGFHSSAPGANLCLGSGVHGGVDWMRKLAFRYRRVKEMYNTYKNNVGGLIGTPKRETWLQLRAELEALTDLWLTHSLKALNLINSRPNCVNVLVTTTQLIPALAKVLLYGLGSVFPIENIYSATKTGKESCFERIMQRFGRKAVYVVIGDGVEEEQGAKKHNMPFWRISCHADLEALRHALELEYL
Target sequence (Q15475 whole entry, looked up): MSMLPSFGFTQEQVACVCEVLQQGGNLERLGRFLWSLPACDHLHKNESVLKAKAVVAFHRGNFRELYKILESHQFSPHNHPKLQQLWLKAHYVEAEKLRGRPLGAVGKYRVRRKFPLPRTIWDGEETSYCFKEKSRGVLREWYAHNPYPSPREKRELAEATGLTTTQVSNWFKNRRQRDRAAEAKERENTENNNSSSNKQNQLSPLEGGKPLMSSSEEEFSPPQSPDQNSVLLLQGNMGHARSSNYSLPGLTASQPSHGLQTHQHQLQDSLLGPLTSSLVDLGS
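GST-Six1 + His-Eya2 (5X stock: 250/500 nM); Tris pH 8.0, 300 mM NaCl, 0.05% BSA, 0.02% Tween 20; GSH donor/Ni acceptor beads; 1 h 37 °C dark; AlphaScreen readout.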
G9a inh – qHTS Assay for Inhibitors of Histone Lysine Methyltransferase G9a; Histone-lysine N-methyltransferase EHMT2 (Homo sapiens), Q96KQ7; G9a H3K9 monomethylation, AlphaScreen, 2 h; Potency, µM (top dose mostly 102 µM), usual class: inhibitors; 350,000 tested, 8.8% active; AID 504332, 2011; further: nearly all actives have a fitted effect of over 75% in size
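Quantitative HTS format: methyltransferase activity on a biotin-tagged H3K9 peptide is measured by AlphaScreen, using a rabbit anti-monomethyl-H3K9 antibody with streptavidin donor and anti-IgG acceptor beads. Final levels are 20 nM enzyme, 500 nM peptide, 20 uM SAM; 2 h RT.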
HP1b binding inh – HTS for Inhibitors of HP1-beta Chromodomain Interactions with Methylated Histone Tails. Chromobox protein homolog 1 (Homo sapiens), P83916. AlphaScreen HP1-beta / biotin-H3K9me3 peptide binding. Potency, µM (titrated, usually from 114 µM), usual class: inhibitors. 390,000 tested, 0.56% active; further: nearly all actives have a fitted effect of over 70% in size
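AlphaScreen: HP1-beta (50 nM) preformed 30 min with biotin-H3(1-18)K9me3 peptide (50 nM) in PBS pH 7.4, 0.01% Tween-20. Compound added for 30 min at RT, then streptavidin donor/nickel chelate acceptor beads (10 ug/mL) for 30 min.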
JMJD2A Tudor inh – qHTS Assay for Inhibitors of JMJD2A-Tudor Domain. Lysine-specific demethylase 4A (Homo sapiens), O75164. AlphaScreen JMJD2A-Tudor / H3K4me3 peptide binding. Potency, µM (top dose mostly 114 µM), most hits filed as inhibitors. 390,000 tested, 4.4% active. AID 504339, 2011; further: nearly all actives have a fitted effect of over 50% in size
CtBP-E1A inh – qHTS Assay for Inhibitors of the CtBP/E1A Interaction; AID 651724, 2012; 340,000 tested, 0.49% active; activity change, % (no concentration beside the values); AlphaScreen GST-E1A/His-CtBP binding, 1536-well; active compounds read low; in the data active means activity change below about -65%; inconclusive means mostly about -30% to -63%
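Homogeneous bead-based format: GST-tagged E1A captured on glutathione donor beads, His-tagged CtBP on nickel acceptor beads; compounds precede bead addition by 2 h at 37 °C.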
Numbers stand for hits; - = inactive; ? = inconclusive; . = no result given; [ ] = dose if it differs, or a comment. The list is not random: actives were taken first. Their share in the collection is about 10%. Unless noted, the call rests on the fitted dose curve; in most records, active means well fitted inhibition curve with a large enough effect; inconclusive means small, poorly fitted or top-dose-only effect; inactive means no such curve, though single readings can be large or run the other way.

SMILES	BAZ2B inh	Six1-Eya2 inh	G9a inh	HP1b binding inh	JMJD2A Tudor inh	CtBP-E1A inh
CCOC(=O)C1CCN(C(=O)CCc2nc3sc4c(c3c(=O)[nH]2)CCCC4)CC1	?	-	50µM	-	?	-
COC(=O)CCCC1=CC2=CC(=O)C(C)(OC(=O)c3cccs3)C(=O)C2=CN1CCc1ccccn1 (stereo unspecified)	-	-	-	-	-	-
CN(CC(=O)Nc1ccc(Cl)cc1)CC(=O)Nc1cccc(Br)c1	-	-	45µM	-	-	-
Cc1noc(C)c1C(=O)N1CCC[C@@]2(CCN(Cc3ccc(C#N)cc3)C2)C1	.	.	-[12.7 µM]	.	.	.
Cc1cccc(C)c1Nc1cn[nH]c1	.	-	.	.	.	-
CCN(CC)CCCC(C)Nc1c2ccc(Cl)cc2nc2ccc(OC)cc12 (stereo unspecified)	-	.	8.4µM	.	.	.
Fc1ccc(C2=CC(c3ccc(Br)o3)n3ncnc3N2)cc1 (stereo unspecified)	-	-	8.91µM	-	31.6µM	-
COc1ccc(-c2nc(CS(=O)CC(=O)NC3CCCCC3C)c(C)o2)cc1 (stereo unspecified)	-	-	-	-	-	-
N#Cc1nc(COc2ccccc2Cl)oc1N1CCCCCC1	?	-	-	?	-	-
S=c1[nH]nc(C2CCCCC2)n1/N=C/c1ccccc1Cl	?	-	2.2µM	?	22µM	-
O=C(O)CSC1=NC(=Nc2cccc(Cl)c2)C2(CCCCC2)N1c1ccccc1	-	-	3.5µM	?	45µM	-
COc1ccc(C(=S)N2CCOCC2)cc1OC(=O)c1ccccc1	-	-	10µM	?	-	-
O=C(Nc1ccc2nc(-c3ccco3)c(-c3ccco3)nc2c1)NC1CC1	11µM	-68	?	35µM	20µM	?
CC(C)C(NC(=O)c1ccccc1F)C(=O)NCc1ccccc1 (stereo unspecified)	-	-	-	-	40µM	-
CN(C)CCNC(=O)c1ccc(Sc2ccc(Br)cc2)c([N+](=O)[O-])c1	-	-	35.5µM	-	?	-
C(=N\Nc1ccc2nncn2n1)/c1ccccn1	-	?	-	-	?	?
CCCCCc1cc(=O)oc2c(C(CCN3CCCC(C)C3)c3ccc(OC)cc3)c(OC)cc(OC)c12 (stereo unspecified)	?	-	?	-	?	-
Cc1cccc(N2CCN(CCCNC(=O)c3nnc(Cc4c(F)cccc4Cl)o3)CC2C)c1 (stereo unspecified)	?	.	-	-	?	.
Oc1ccc(C=NNC(=S)Nc2ccccc2)nc1	.	-97	.	.	.	-76
Cc1ccc(F)c(NC(=O)C2CCCCC2C(=O)O)c1 (stereo unspecified)	-	-	-	-	-	-
CCOC(=O)C1CCCN(Cc2ccc(OC)cc2OC)C1 (stereo unspecified)	-	-	-	?	1.3µM	-
CC1(CCc2ccccc2)NC(=S)N(c2ccccc2)N1 (stereo unspecified)	50µM	-	10µM	-	?	-
COc1ccc(Cl)cc1S(=O)(=O)NC(C)C(=O)NCc1ccncc1 (stereo unspecified)	-	-	-	-	-	-
O=C(CSc1n[nH]c(-c2ccccn2)n1)Nc1ccccc1F	4.47µM	-92.4	-	-	2.51µM	-
CCCCCN1C(=O)/C(=C/c2c(N3CCc4ccccc4C3)nc3ccccn3c2=O)SC1=S	.	-	.	?	39.8µM	-
SMILES	BAZ2B inh	Six1-Eya2 inh	G9a inh	HP1b binding inh	JMJD2A Tudor inh	CtBP-E1A inh
Nc1[nH]c(C(=O)c2ccccc2)c(-c2c(F)cccc2F)c1C(=O)c1ccc(Cl)c(Cl)c1	.	-	.	.	.	-
Nn1c(Cc2ccccc2)nnc1Cc1ccccc1	.	-	.	-	-	-
COc1ccc(CCNC(=O)c2cc(C)nc3c2c(C)nn3-c2ccccc2)cc1OC	-	.	-	-	-	.
COc1ccc(C(=O)c2sc(Nc3ccccc3)nc2N)cc1	-	-	-	-	-	.
Cc1cccc(-n2nnc(-c3nc(-c4ccccc4)no3)c2N)c1C	-	.	-	-	-	.
COc1ccc(CCC(C)NCc2ccccc2OC)cc1 (stereo unspecified)	-	-	-	-	-	-
CC1CCc2c(nc3ncnn3c2NCCN(C)C)C1 (stereo unspecified)	-	-	3.98µM	-	56.2µM	-
COc1ccc(CNC(=O)CSCc2cnn(-c3ccccc3)c2-n2cccc2)cc1	-	-	32µM	-	-	-
CC(=O)Nc1ccc(S(=O)(=O)Nc2ccc([N+](=O)[O-])cc2)cc1	.	.	-[2.33 µM]	.	.	.
CCCCCCCC[n+]1c(C)n(-c2ccccc2)c2ccc(NC(C)=O)cc21	-	-	39.8µM	-	-	-
COc1ccc(C(=O)C(C)OC(=O)CCN2C(=O)C3CC=CCC3C2=O)cc1 (stereo unspecified)	-	-	7.9µM	-	-	.
Cn1nc(C(F)(F)F)c(C#N)c1N1CCN(c2ccccn2)CC1	-	-	-	-	50.1µM	-
CCn1c(SCCN2CCOCC2)nc2c1c(=O)n(C)c(=O)n2C	-	-	-[0.501 µM]	-	-	-
COc1ccc(-c2sc3ccccc3c2C#Cc2cncn2C)cc1	.	-	.	-	?	.
C#CCOCCOCCOCCNc1nc(N2CCN(C(=O)[C@H]([C@@H](C)CC)n3cc(CCC(=O)O)nn3)CC2)nc(N2CCN(C(=O)[C@H](CCCCN)n3cc(CCC(=O)O)nn3)CC2)n1	.	-	.	-	-	-
COC(=O)c1cn(C(=O)/C=C/c2ccc(OC)c(OC)c2)c2ccccc12	-	-	.	-	-	?
O=C1/C(=C\c2ccc(Br)o2)SC(=Nc2ccccc2)N1c1ccccc1	8.91µM	?	39.8µM	-	25.1µM	?
CC(C)N1CCc2c(sc(NC(=O)c3cc4cc([N+](=O)[O-])ccc4s3)c2C(N)=O)C1	40µM	-	40µM	?	?	-
